TRPML1 agonist – activates the human TRPML1 channel | Q9GZU1 | 410,000 tested, 0.12% active | AID 624414 | TRPML1-expressing cells, Ca2+ dye fluorescence, FDSS | activation, % (concentration not given with the values); in the data active = activation above about 50%; inconclusive = mostly about 30% to 49%
Target sequence (Q9GZU1 whole entry, looked up): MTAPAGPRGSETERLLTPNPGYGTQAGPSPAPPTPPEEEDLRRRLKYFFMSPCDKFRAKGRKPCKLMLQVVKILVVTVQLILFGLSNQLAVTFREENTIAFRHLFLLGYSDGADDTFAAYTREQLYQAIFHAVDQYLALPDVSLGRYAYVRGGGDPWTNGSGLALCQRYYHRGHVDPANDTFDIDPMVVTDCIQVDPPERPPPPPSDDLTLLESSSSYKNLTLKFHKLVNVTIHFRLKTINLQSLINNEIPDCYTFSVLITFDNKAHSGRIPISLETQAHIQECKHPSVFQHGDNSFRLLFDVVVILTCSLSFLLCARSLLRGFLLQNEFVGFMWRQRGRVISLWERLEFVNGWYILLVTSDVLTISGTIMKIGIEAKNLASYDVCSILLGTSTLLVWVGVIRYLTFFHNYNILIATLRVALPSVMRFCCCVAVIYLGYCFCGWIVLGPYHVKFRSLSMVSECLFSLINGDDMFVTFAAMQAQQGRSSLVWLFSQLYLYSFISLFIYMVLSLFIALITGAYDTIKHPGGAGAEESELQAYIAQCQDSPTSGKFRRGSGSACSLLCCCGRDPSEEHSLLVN
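Tet-induced TRPML1-DL cells, 1,500 per well, cultured overnight, were loaded with a no-wash Ca2+ dye for 45–90 min. Calcium fluorescence was recorded on the FDSS for 110 s after compound addition, before the EC80 agonist (4 uM 54-4) was added.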
PTAP TSG101 blk – blocks PTAP/TSG101 interaction to inhibit HIV-1 budding | Q99816 | Fluorescence polarization, FITC-PTAP peptide / Tsg101 binding | Potency, µM (series often up to 115 µM), usual class: inhibitors | 340,000 tested, under 10 active | AID 493005; active = well fitted inhibition curve with a large enough effect in the main read-out, with a control signal flat, not every such curve was filed as active; inconclusive = small, poorly fitted or top-dose-only effect, or effect the other way, or a change in a side signal; inactive = no such curve, though single readings can be large or run the other way
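Tsg101 binding domain (10 uM final) was mixed with compound and a FITC-labeled PTAP peptide (50 nM final) in HEPES pH 7.5 buffer with NaCl, Tween 20, EDTA and TCEP; fluorescence polarization was read after 20 min at r.t.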
TRPML1 inh – blocks the human TRPML1 channel. Q9GZU1. 390,000 tested, 0.02% active. activity change, negative = inhibition, % (concentration not given with the values). TRPML1-inducible cells, Ca2+ dye fluorescence, FDSS; hits give low values; inhibition of EC80 agonist-evoked calcium signal; in the data active = activity change below about -50%; inconclusive = between about -30% and that limit;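 note: stimulus is agonist 54-4 at its EC80 concentration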
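TRPML1-DL cells, Tet-induced overnight (~16 h, 37 °C) at 1,500 cells/well, were loaded with Ca8 no-wash dye plus quencher for 45-90 min at room temperature. Compounds were pinned during FDSS kinetic reading; agonist 54-4 at EC80 (4 uM final) then added.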
TRHR ag – TRH receptor (human) agonism. AID 493084. 360,000 tested, 0.18% active. P34981. TRHR cells, calcium flux fluo-8, FDSS agonist mode. activation, % at 2 µM; in the data active = activation above about 30%
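In this calcium-flux screen, cells bearing human TRHR are dye-loaded with fluo-8, baselined for 10 cycles, then exposed to library compounds; positive kinetic calcium responses during the agonist phase mark hits, with TRH as control.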
TRHR PAM – TRH receptor (human) allosteric enhancement; 360,000 tested, 0.66% active; enhancement, % at 2 µM; TRHR cells, fluo-8 calcium fluorescence, EC20 TRH enhancement; in the data active = enhancement above about 30%
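TRHR-expressing cells loaded with fluo-8 calcium dye were read kinetically (ex 480/em 530) during compound addition, then stimulated with an EC20 of TRH (10 nM final). Enhancement of the Gq-mediated intracellular calcium response was scored.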
Of the large screens only hits and unclear results are named; the others gave an inactive call. Shown are actives, neighbours in structure and some others; about 0.81% of the full set was active somewhere.

CC(=O)c1cccc(N(CC(=O)Nc2ccccc2C(=O)N2CCCC2)S(C)(=O)=O)c1	TRHR PAM 54.6
O=C(NNC(=S)NC(=O)c1ccccc1[N+](=O)[O-])c1ccccc1O	none
COc1cc(/C=N/NC(=O)c2cccnc2)ccc1OCC(=O)N1CCOCC1	TRHR PAM 33.5
COc1cc(OC)cc(C(=O)Nc2nnc(NC(=S)Nc3ccccc3)s2)c1	TRHR PAM 35.7
C/C(=N/Nc1ccccc1[N+](=O)[O-])c1ccc([N+](=O)[O-])cc1	none
O=C1C=C(N(CCO)Cc2ccccc2)c2ccccc2C1=O	TRHR PAM 39.2
CCn1c(/C=C/c2ccccc2[N+](=O)[O-])nc2ccccc2c1=O	TRHR PAM 40.1
Cc1ccc(-n2[nH]c(C)c(/C=N/NC(=O)c3ccc([N+](=O)[O-])cc3)c2=O)c(C)c1	TRHR PAM 50.2 (no result: TRPML1 agonist, PTAP TSG101 blk, TRPML1 inh)
COc1ccccc1CC(=O)NO	none (no result: PTAP TSG101 blk, TRPML1 inh, TRHR ag, TRHR PAM)
COCCNC(=O)CN(C(=O)CCC(=O)Nc1ccccn1)c1ccc(F)cc1	TRHR PAM 33
CCOC(=O)c1c(C)oc2nc(C)nc(NCc3ccccc3OCC)c12	TRHR PAM 43.2 (no result: PTAP TSG101 blk)
CCn1c2c(c(C)cc1=O)C(=O)CC(C)(C)C2	TRHR PAM 33.7
COc1ccc(/C=N/NC(=O)c2cccnc2)cc1CN1CCOCC1	none
CCOc1cc(C2C3=C(CCCC3=O)Nc3ccc4ncccc4c32)ccc1O (configuration not stated)	none
O=C(N/N=C/c1cccnc1)c1ccc(NC(=O)c2ccccc2Cl)cc1	TRHR PAM 31.3
CN(C)CCCNc1cc(N2CCN(C)CC2)ncn1	none (no result: PTAP TSG101 blk, TRPML1 inh, TRHR ag, TRHR PAM)
CC(=O)c1sc2nsc(SCCN3CCOCC3)c2c1N	none
COc1cc(NC(=O)C(OC(=O)CNC(=O)c2ccccc2)c2ccccc2)c(OC)cc1Cl (configuration not stated)	none (no result: TRPML1 agonist, PTAP TSG101 blk, TRPML1 inh)
C[N+]1(CC(=O)c2ccc(Cl)c(Cl)c2)CCOCC1	none (no result: PTAP TSG101 blk, TRPML1 inh, TRHR ag, TRHR PAM)
C=CCN1C=CC(=CC=C(C#N)C#N)C=C1	TRPML1 agonist inconclusive, PTAP TSG101 blk inconclusive, TRHR ag 45.8
Cc1nnc(N2CCC(C(=O)NC3CCCCC3)CC2)c2nn(-c3ccccc3)c(C)c12	TRPML1 inh -58 (no result: PTAP TSG101 blk)
Cc1ccc2oc(C(=O)Nc3ccc(S(=O)(=O)N(C)Cc4ccccc4)cc3)cc(=O)c2c1	none (no result: PTAP TSG101 blk)
CCOC(=O)c1c(C)sc(-c2c(-c3cc(C)ccc3C)[nH]c3c2c(=O)n(C)c(=O)n3C)c1O	none (no result: PTAP TSG101 blk)
S=c1[nH]nc(-c2n[nH]c3c2CCC3)n1/N=C/C=C/c1ccco1	TRHR PAM 39.2
Cc1ccc(NC(=O)COc2ccccc2C(=O)Nc2ccccc2)cc1	none (no result: PTAP TSG101 blk, TRPML1 inh, TRHR ag, TRHR PAM)
CCOc1ccc(CN2CCN(C3CCSCC3)CC2CCO)cc1 (configuration not stated)	TRHR PAM 40.7
CCN(CC)C(=O)c1ccc2c(c1)N(Cc1ccccc1)C(=O)CS2=O (configuration not stated)	TRHR PAM 32.9
Cc1ccc(C)c(S(=O)(=O)N2CCN(C(=O)C3CCN(c4ncnc5sc(C)c(C)c45)CC3)CC2)c1	TRPML1 agonist 74, TRHR PAM 34
CCC(=O)NC(c1ccc(C)s1)c1cc(Cl)c2cccnc2c1O (configuration not stated)	none (no result: TRPML1 agonist, PTAP TSG101 blk, TRPML1 inh)
Cc1[nH]c2ccccc2c1C(=O)CNc1ccc(Br)cc1	none (no result: PTAP TSG101 blk, TRPML1 inh, TRHR ag, TRHR PAM)
Cc1sc(NC(=O)C2CCCCC2)c(C#N)c1-c1ccccc1	TRPML1 agonist 83.2
Cc1ccc(S(=O)(=O)/N=C2/NC(=O)/C(=C/c3cc([N+](=O)[O-])ccc3O)S2)cc1	TRPML1 agonist 67.3
c1ccc2c(c1)oc1c(NCC3CCCO3)ncnc12 (configuration not stated)	TRHR PAM 37
COc1ccc(C(=O)NCCc2csc(-c3ccc(Cl)cc3)n2)cc1	none (no result: PTAP TSG101 blk)
CCN(Cc1cccs1)C(=O)CN1C(=O)NC(c2ccccc2)(c2ccccc2)C1=O	TRHR PAM 35.5
CC(C)(C)n1ncc2c(=O)n(Cc3ccc(Cl)c(F)c3)cnc21	none (no result: PTAP TSG101 blk, TRHR ag, TRHR PAM)
CN(C)c1ccc(C(=C2c3ccccc3-c3ccccc32)c2ccc(N(C)C)cc2)cc1	none (no result: PTAP TSG101 blk, TRPML1 inh, TRHR ag, TRHR PAM)
COc1ccc(CCNC(=O)C(=O)Nc2ccc(C)c(C)c2)cc1	TRHR PAM 31.9 (no result: PTAP TSG101 blk)
CN(Cc1ccccc1)C(=O)c1nc2ccccn2c1CNCCCOc1cccnc1	none
c1ccc2c(c1)ncn2CCCOc1ccc2c(c1)CCC2	none
Cc1cc(C(=O)COC(=O)c2ccccc2O)c(C)n1CC1CCCO1 (configuration not stated)	none

Screening results deposited in PubChem BioAssay by National Center for Advancing Translational Sciences (NCATS).
